These results are taken from PMC4336329 (PLoS ONE, 2015).

The structures appear in SMILES notation. The whole screen tested about 310,000 compounds, of which about 14,000 (4.5%) showed an effect of 50% or more. The effect is printed as a negative number. This excerpt belongs to a sample that is enriched for strong results.
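Further: peak tail current of the secondary pulse compared with the same well before compound.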

Sequence of human ether-à-go-go-related gene (hERG) potassium channel (Q12809 whole entry, looked up): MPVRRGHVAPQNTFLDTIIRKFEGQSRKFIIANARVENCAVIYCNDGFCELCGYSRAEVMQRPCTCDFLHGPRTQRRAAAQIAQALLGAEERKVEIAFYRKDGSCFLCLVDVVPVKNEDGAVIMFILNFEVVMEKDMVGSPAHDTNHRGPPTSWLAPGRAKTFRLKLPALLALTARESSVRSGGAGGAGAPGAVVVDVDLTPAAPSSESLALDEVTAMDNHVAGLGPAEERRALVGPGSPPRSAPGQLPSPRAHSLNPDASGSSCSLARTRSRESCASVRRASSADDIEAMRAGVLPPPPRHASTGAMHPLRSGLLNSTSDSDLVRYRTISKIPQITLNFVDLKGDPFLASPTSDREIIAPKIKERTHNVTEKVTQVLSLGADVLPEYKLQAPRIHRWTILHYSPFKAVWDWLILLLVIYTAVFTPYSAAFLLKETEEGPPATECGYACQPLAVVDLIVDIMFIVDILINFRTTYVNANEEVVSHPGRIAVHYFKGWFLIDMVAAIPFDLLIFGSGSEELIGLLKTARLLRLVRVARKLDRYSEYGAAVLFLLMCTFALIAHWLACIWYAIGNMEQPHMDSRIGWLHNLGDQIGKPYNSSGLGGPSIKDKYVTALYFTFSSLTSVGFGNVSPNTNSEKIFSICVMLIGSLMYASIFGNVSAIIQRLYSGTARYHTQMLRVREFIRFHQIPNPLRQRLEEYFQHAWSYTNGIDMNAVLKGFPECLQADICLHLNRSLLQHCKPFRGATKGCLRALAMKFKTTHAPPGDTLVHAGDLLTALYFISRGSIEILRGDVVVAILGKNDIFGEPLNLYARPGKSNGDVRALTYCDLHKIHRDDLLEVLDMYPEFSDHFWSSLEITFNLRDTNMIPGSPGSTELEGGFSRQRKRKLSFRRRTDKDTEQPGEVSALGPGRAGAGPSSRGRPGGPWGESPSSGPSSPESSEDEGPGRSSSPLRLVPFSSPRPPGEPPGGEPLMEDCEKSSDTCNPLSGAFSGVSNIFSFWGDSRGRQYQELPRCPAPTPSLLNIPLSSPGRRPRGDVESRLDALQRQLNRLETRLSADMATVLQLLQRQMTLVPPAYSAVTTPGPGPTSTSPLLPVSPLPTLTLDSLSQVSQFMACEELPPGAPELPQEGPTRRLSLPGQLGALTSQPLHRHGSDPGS

This test concerns the target human ether-à-go-go-related gene (hERG) potassium channel (human, UniProt Q12809). Briefly: primary screen, population patch clamp on CHO cells stably expressing hERG; higher = less effect of the substance.
Regarding `CC(C)=C(NC(=O)c1ccco1)C(=O)NCCc1nc2ccccc2[nH]1`, the “hERG current change (%, negative = inhibition) at 10uM” value was 1.12%. Regarding `COc1ccccc1CNC(=O)C1CC2Cn3c(nc4cc5ccccc5cc43)C2N1C` (centres unmarked), the “hERG current change (%, negative = inhibition) at 10uM” value is given as -43.8%. As for `Cc1ccc2nc(SCc3ccc([N+](=O)[O-])cc3)[nH]c2c1`, the “hERG current change (%, negative = inhibition) at 10uM” value was -65.1%. As for `COc1ccc2c(c1OC)C(=O)OC2c1c(O)n(Cc2ccc(F)cc2)c(=O)[nH]c1=O` (centres unmarked), the figure is 3.09%. Consider `Cc1nc2ccccc2c(=O)n1/N=C/c1ccc([N+](=O)[O-])o1`, for which the “hERG current change (%, negative = inhibition) at 10uM” value is given as -53.3%. Then `COCC(C)OC(=O)C(C#N)c1nc2ccccc2nc1N1CCN(Cc2ccccc2)CC1` (centres unmarked), with -31%; and `Cc1ccc(-c2noc(CCC(=O)NCc3ccccc3CN3CCOCC3)n2)cc1`, with -36.5%; and `COc1cccc(CNc2nc3nc(C)cc(C)n3n2)c1`, with -15.6%. Then `CCCCCN(C(=O)CCC(=O)OCC(=O)N(C)Cc1ccc(C)cc1)c1c(N)n(CCCC)c(=O)[nH]c1=O`, with 1.93%. As for `Cc1ccc2oc3nc(C)c(C(=O)Nc4cccc(C(F)(F)F)c4)cc3c(=O)c2c1`, the figure is 6.48%. Regarding `C=C(C)C1Cc2nc(N)nc(C)c2C1` (centres unmarked), the “hERG current change (%, negative = inhibition) at 10uM” value is on record as 10.8%. With `CC1CC(C)CN(S(=O)(=O)N2CCCC(C(=O)NCCCN3CCOCC3)C2)C1` (centres unmarked), the “hERG current change (%, negative = inhibition) at 10uM” value was found to be 19.1%. For `O=C(CCS(=O)(=O)c1ccc2c(c1)NC(=O)CS2)NCCc1ccccc1`, the “hERG current change (%, negative = inhibition) at 10uM” value is 8.31%. As to `CCNS(=O)(=O)c1ccc(CCC(=O)NCc2ccc(C)cc2)cc1`, the “hERG current change (%, negative = inhibition) at 10uM” value is recorded as -53.1%. Regarding `CCCC(C)NC(=O)CN1C(=O)c2cccc3cccc1c23` (centres unmarked), the “hERG current change (%, negative = inhibition) at 10uM” value is reported as 1.42%. Consider `CCc1nc(C)c(C#N)c2cc(OC)c(OC)cc12`, for which the “hERG current change (%, negative = inhibition) at 10uM” value was 1.21%. As for `Cc1[nH]n(-c2ccccc2)c(=O)c1C=NCCc1ccccc1`, the figure is -12.7%; as for `Cc1cc(=O)oc2cc(OCC(=O)N3CCN(C(=O)C4COc5ccccc5O4)CC3)ccc12` (centres unmarked), -53.6%; as for `O=C(CSc1nc2c(oc3ccccc32)c(=O)n1CC1CCCO1)NCc1ccccc1` (centres unmarked), -15.8%. As for `COC(=O)C1C(=O)C2=C(CC1C)NC(=O)CC2c1cccc(C)c1` (centres unmarked), the figure is -12.6%. Consider `Cc1nc(S(=O)(=O)Cc2ccccc2Cl)nc2c1CCC2`, for which the “hERG current change (%, negative = inhibition) at 10uM” value is listed as 24.1%. As for `CCN(CC)CCN(C(=O)C1=COCCO1)c1nc2ccc(C)cc2s1.Cl`, the figure is -78.3%; as for `CCOC(=O)c1oc2ccccc2c1NC(=O)COc1cccc(OC)c1`, 10.4%; as for `Cc1cc(NC(=O)COc2c(C)cccc2C)no1`, 22.3%. In the case of `CCOc1ccc(NC(=O)CSc2nnc(C3CC3)n2C2CC2)cc1`, the “hERG current change (%, negative = inhibition) at 10uM” value was -15.7%. On to `COCCCNC(=O)Cn1ncc2ccsc2c1=O`, for which the “hERG current change (%, negative = inhibition) at 10uM” value was 13.6%. In the case of `CCc1ccccc1NC(=S)NC1CC2CCC(C1)N2Cc1ccc(F)cc1` (centres unmarked), the “hERG current change (%, negative = inhibition) at 10uM” value was -42%. As for `O=C(CSC1=NCCS1)NC(NC(=O)CSC1=NCCS1)c1ccccc1`, the figure is 18.6%.

Take `CCc1cccc(CC)c1NC(=S)NCc1nc2ccccc2[nH]1`: the “hERG current change (%, negative = inhibition) at 10uM” value is on record as 3.09%.

As to `Cc1cc(C)n(-c2cccc(CN3CCC(CO)(Cc4ccccc4)CC3)c2)n1`, the “hERG current change (%, negative = inhibition) at 10uM” value was -58.1%. Then `COc1cccc(NC(=O)N2CCC(C(N)=O)(N3CCCCC3)CC2)c1`, with 6.17%; and `Cc1nc(SCC(=O)NC2CCS(=O)(=O)C2)c2c(C)c(C)sc2n1` (centres unmarked), with 6.15%; and `CN(C)S(=O)(=O)c1cccc(NC(=O)c2ccc(OC(F)(F)F)cc2)c1`, with -27.8%. For `CSCC[C@H](NC(=O)C(C)Oc1ccc(Cl)cc1)c1nc2ccccc2[nH]1` (some centres unmarked), the “hERG current change (%, negative = inhibition) at 10uM” value is -7.16%.

Regarding `OC(CCc1ccncc1)COc1ccccc1` (centres unmarked), the “hERG current change (%, negative = inhibition) at 10uM” value is reported as 3.52%. As for `Cn1c(=O)oc2cc(S(=O)(=O)Nc3cccc([N+](=O)[O-])c3)ccc21`, the figure is 4.69%. Take `CN1CCN(c2ccc(S(=O)(=O)N3CCCCC3)cc2NC(=O)c2ccc3ccccc3c2)CC1`: the “hERG current change (%, negative = inhibition) at 10uM” value was found to be -40.4%. In the case of `CCN(CC)S(=O)(=O)c1ccc(N2CCN(C)CC2)c(NC(=O)CSCC(=O)Nc2cccc(C)c2)c1`, the “hERG current change (%, negative = inhibition) at 10uM” value is on record as -13%. Then `O=C(NCC1CCCO1)c1ccc2c(=O)n(CCc3ccccc3)c(=O)[nH]c2c1` (centres unmarked), with 7.98%; and `COc1ccc(CN2CCCC(C(=O)Nc3cccc(-n4cnnn4)c3)C2)c(C)c1C` (centres unmarked), with -62.7%. As for `COc1ccc(CCN2C(=O)CSC2c2cccc([N+](=O)[O-])c2)cc1OC` (centres unmarked), the “hERG current change (%, negative = inhibition) at 10uM” value is listed as -3.39%. For the compound `O=C(NCc1cccc(Br)c1)c1cc(-c2ccccc2)nn1CC1CC(c2cccnc2)=NO1` (centres unmarked), the “hERG current change (%, negative = inhibition) at 10uM” value is -62.8%.

Take `O=C(NC1CCCCC1)N1CCN(c2ccc([N+](=O)[O-])cc2)CC1`: the “hERG current change (%, negative = inhibition) at 10uM” value was -92.4%. As for `COc1ccc(CN2CCN(CCC(C)C)C(CCO)C2)cc1Cn1cccn1` (centres unmarked), the figure is -48.1%; as for `Cc1cc(Cl)ccc1OCC(=O)N/N=C1\CCCc2ccccc21`, -0.309%. As for `CCCn1c(=N)n(CC(O)COc2cccc(C)c2)c2ccccc21.Cl` (centres unmarked), the figure is -71.3%; as for `Cc1cc(-c2ccccc2)n(-c2ccc(C(=O)N3CCN(c4ncccn4)CC3)cc2)n1`, -56.4%; as for `O=[N+]([O-])c1ccc(/C=N/Nc2nc(N3CCCC3)nc(N3CCCC3)n2)o1`, 1.41%.

`Cc1ccc(CNC(=O)CNS(=O)(=O)c2ccc(Br)s2)cc1`: the “hERG current change (%, negative = inhibition) at 10uM” value was -0.279%. Then `COc1ccc(C)cc1NC(=O)CNc1ccccc1CN(C)C1CCCCC1`, with -19.6%. As to `CC(=O)CC(C)(C)Nc1nc2cc([N+](=O)[O-])ccc2o1`, the “hERG current change (%, negative = inhibition) at 10uM” value is 0.0382%.

For the compound `O=C1NC(=S)N(c2ccc(Cl)cc2)C(=O)/C1=C/N1CCN(C(=O)c2ccco2)CC1`, the “hERG current change (%, negative = inhibition) at 10uM” value was determined as 7.25%. Then `O=C(NCCOc1ccc2ccccc2c1)c1cncc(Br)c1`, with 3.79%; and `CCC1Oc2ccc(C)cc2N(CC(=O)N2CCOCC2)C1=O` (centres unmarked), with 4.58%. As for `COc1ccc(S(=O)(=O)NCc2cccnc2)cc1C`, the figure is 17.1%. Then `Cn1c(CNC(=O)OC(C)(C)C)nnc1SCC(=O)N1CCOCC1`, with 8.91%. For `Cc1nn(C2CCS(=O)(=O)C2)c(Cl)c1/C=C/C(=O)OCC(=O)Nc1ccc2c(c1)OCO2` (centres unmarked), the “hERG current change (%, negative = inhibition) at 10uM” value amounted to 7.01%. Take `C[C@H]1CN=C(Nc2ccccc2)N1CCc1ccccc1`: the “hERG current change (%, negative = inhibition) at 10uM” value was -9.89%. As for `COc1ccc(N(CC(=O)Nc2ccc3c(c2)OCCO3)S(=O)(=O)c2c(C)noc2C)cc1`, the figure is -6.74%; as for `COc1ccc(CNc2ncc(-c3ccc(F)cc3)n2C)cc1OC.O=C(O)C(=O)O`, -65.2%. With `COc1ccc(N2CCN(C(=O)Cn3cnc4c3c(=O)n(C)c(=O)n4C)CC2)cc1`, the “hERG current change (%, negative = inhibition) at 10uM” value is recorded as 5.48%. In the case of `CCS(=O)(=O)c1nc(S(=O)(=O)c2ccc(C)cc2)c(NCCCN2CCCC2=O)s1`, the “hERG current change (%, negative = inhibition) at 10uM” value was -11.3%.

On to `COc1ccc(S(=O)(=O)NCC(c2ccc(C)cc2)N2CCN(C)CC2)cc1OC` (centres unmarked), for which the “hERG current change (%, negative = inhibition) at 10uM” value was -25.6%. Then `CC1CCCCC1NC(=O)c1cn(C)c2ccc(S(=O)(=O)N3CCCC3)cc2c1=O` (centres unmarked), with -0.37%; and `COc1ccc(-c2csc(N(CCCN(C)C)C(=O)c3ccc(Br)cc3)n2)cc1.O=C(O)C(=O)O`, with -44%. As for `Cn1cnnc1Sc1ccc(S(C)(=O)=O)cc1[N+](=O)[O-]`, the figure is 13%.

With `CC(=O)Nc1ccc(NC(=O)COC(=O)Cc2c[nH]c3ccccc23)cc1`, the “hERG current change (%, negative = inhibition) at 10uM” value is reported as 10.2%. As for `CC(=O)NC(CC(=O)Nc1nccs1)c1ccccc1.O=C(O)C(=O)O` (centres unmarked), the figure is 1.49%; as for `CCCCN(CCCNC(=O)c1ccc2nc(N3CCOCC3)sc2c1)Cc1ccccc1`, -62%; as for `CCN(Cc1ccccc1)S(=O)(=O)c1ccc(C(=O)N(CCCN(C)C)c2nc3ccc(F)cc3s2)cc1.Cl`, -12.6%.

Turning to `CSc1ccc(/C=N/NC(=O)CN2CCN(Cc3ccc(C)cc3)CC2)cc1`, the “hERG current change (%, negative = inhibition) at 10uM” value is -63.2%. As for `Cc1ccccc1NC(=O)NNC(=O)OC(C)(C)C`, the “hERG current change (%, negative = inhibition) at 10uM” value is reported as -6.37%. For the compound `CN(C)C=O.CNC(=O)CSc1nc2nc(C)cc(C)n2n1`, the “hERG current change (%, negative = inhibition) at 10uM” value is given as 0.176%.

Turning to `O=C(Nc1ccc2c(c1)OCO2)N1CCCc2ccccc21`, the “hERG current change (%, negative = inhibition) at 10uM” value is given as 11.7%.

On to `O=C(c1cccc(C(F)(F)F)c1)C1CCCN(Cc2cccn2-c2ccccn2)C1` (centres unmarked), for which the “hERG current change (%, negative = inhibition) at 10uM” value is reported as -83.5%. Then `CCn1cc(C(=O)NCc2ccc3c(c2)OCO3)c(=O)c2cc(F)c(N3CCN(C(=O)c4ccco4)CC3)cc21`, with -1.93%; and `CSCCC(NC(=O)C1CCC(C)CC1)C(=O)O` (centres unmarked), with 16.6%. As to `CCC(=O)c1ccc(N2CCN(C(=O)c3cccs3)CC2)c(F)c1`, the “hERG current change (%, negative = inhibition) at 10uM” value was -51.6%. Turning to `COc1cc(/C=C2/C(=O)ON=C2C)ccc1OCc1ccccc1F`, the “hERG current change (%, negative = inhibition) at 10uM” value is listed as 2.22%.

Turning to `CCOC(=O)CN1CC23C=CC(O2)C(C(=O)Nc2ccc4c(c2)OCO4)C3C1=O` (centres unmarked), the “hERG current change (%, negative = inhibition) at 10uM” value is recorded as 4.95%. With `CCCCC(=O)NC(=S)Nc1nnn(CCC)n1`, the “hERG current change (%, negative = inhibition) at 10uM” value was determined as 9.55%. As for `O=C(O)c1ccc(Nc2cccc(F)c2)c([N+](=O)[O-])c1`, the figure is 17.7%. As for `COc1cc(NC2=Nc3cccc4cccc2c34)cc(OC)c1OC`, the figure is 1.72%.
